# Results as given in the supplement of paper PMC9694430.
# Structures can show the parent of a compound that is named as a salt.
# Assays:
# Test in all cases: thermal shift delta Tm vs DMSO control; higher = stronger stabilization (binding)
# Settings in all cases: 12.5 µM; protein concentration 2 µM
# LOC_OS01G01410-cb001 = system: LOC_OS01G01410-cb001
# In short: (§1)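 The melting temperature shift given here is a triplicate mean, measured against protein that received only DMSO. Melting temperatures came from Boltzmann fits of differential scanning fluorimetry data on E. coli-expressed, purified rice kinase domain constructs. Each 19.5 μl well contained 2 μM kinase, 100 mM potassium phosphate pH 7.5, 150 mM NaCl, 10% glycerol, 5 × SYPRO Orange and compound in DMSO. Plates were scanned from 25°C to 95°C at 0.05°C/s.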
# LOC_OS01G02750-cb003 = system: LOC_OS01G02750-cb003
# In short: as §1
# LOC_OS01G10900-cb004 = system: LOC_OS01G10900-cb004
# In short: as §1
# LOC_OS01G13800-cb001 = system: LOC_OS01G13800-cb001
# In short: as §1
# LOC_OS01G14860-cb001 = system: LOC_OS01G14860-cb001
# In short: as §1
# LOC_OS01G21960-cb002 = system: LOC_OS01G21960-cb002
# In short: as §1
# LOC_OS01G39600-cb002 = system: LOC_OS01G39600-cb002
# In short: as §1
# LOC_OS01G48390-cb002 = system: LOC_OS01G48390-cb002
# In short: as §1
# LOC_OS01G51400-cb002 = system: LOC_OS01G51400-cb002
# In short: as §1
# LOC_OS01G52050-cb004 = system: T1, LOC_OS01G52050-cb004
# T1 sequence (whole entry): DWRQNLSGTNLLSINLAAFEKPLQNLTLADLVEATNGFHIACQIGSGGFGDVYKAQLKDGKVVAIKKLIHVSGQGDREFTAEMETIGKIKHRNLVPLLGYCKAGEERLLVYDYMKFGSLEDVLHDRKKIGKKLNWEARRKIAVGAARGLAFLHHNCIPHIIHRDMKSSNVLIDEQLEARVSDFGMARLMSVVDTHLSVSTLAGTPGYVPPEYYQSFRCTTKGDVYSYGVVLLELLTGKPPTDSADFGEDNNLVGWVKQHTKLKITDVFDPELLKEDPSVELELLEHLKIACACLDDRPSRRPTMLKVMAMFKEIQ
# In short: as §1
Compound,thermal shift delta Tm (LOC_OS01G01410-cb001) [°C],thermal shift delta Tm (LOC_OS01G02750-cb003) [°C],thermal shift delta Tm (LOC_OS01G10900-cb004) [°C],thermal shift delta Tm (LOC_OS01G13800-cb001) [°C],thermal shift delta Tm (LOC_OS01G14860-cb001) [°C],thermal shift delta Tm (LOC_OS01G21960-cb002) [°C],thermal shift delta Tm (LOC_OS01G39600-cb002) [°C],thermal shift delta Tm (LOC_OS01G48390-cb002) [°C],thermal shift delta Tm (LOC_OS01G51400-cb002) [°C],thermal shift delta Tm (LOC_OS01G52050-cb004) [°C]
Cc1csc(-c2nnc(Nc3ccc(Oc4ncccc4-c4ccnc(N)n4)cc3)c3ccccc23)c1,1.65,0.49,0.46,0.28,0.97,1.99,1.72,1.04,0.22,1.54
CCCCCCCCCCCCCCCCOP(=O)([O-])OCC[N+](C)(C)C [Miltefosine],-6.86,-17.5,-2.68,-7.38,-3.1,-5.94,-5.77,-3.18,-3.78,-6.22
Cc1ccc(NC(=O)c2ccc(CN3CCN(C)CC3)cc2)cc1Nc1nccc(-c2cccnc2)n1 [Imatinib Mesylate (STI571)],1.08,0.88,1.18,0.6,0.15,0.23,0.07,0.86,0.08,0.02
Cc1ccccc1CN1C2=NCCN2C(=O)C2=C1CCN(Cc1ccccc1)C2 [TIC10 Analogue],0.06,2.43,0.31,-0.07,0.07,0.85,-3.24,0.44,0.5,-0.27
CN1CCC(COc2cnc(-c3cccc(Cn4nc(-c5cccc(C#N)c5)ccc4=O)c3)nc2)CC1,0.33,0.27,0.17,-0.5,0.03,0.05,0.63,0.2,0.24,0.04
CNC(=O)c1ccccc1Sc1ccc2c(/C=C/c3ccccn3)n[nH]c2c1 [Axitinib],2,0.59,0.25,-0.18,0.29,0.14,1.08,0.12,0.04,0.17
Cn1cnc2c(F)c(Nc3ccc(Br)cc3F)c(C(=O)NOCCO)cc21,0.1,0.45,0.02,-0.05,0.19,0.38,0.61,0.43,0.53,0.01
FC(F)(F)c1ccc(/C=C/c2nc(COc3ccc(CCCCn4ccnn4)cc3)co2)cc1 [Mubritinib (TAK 165)],0.34,-0.49,0.23,0.16,0.08,-0.04,-0.52,0.23,-0.08,0.24
Cn1cc(/C=C2\C(=O)Nc3cccnc32)c2ccccc21,3.9,0.74,1.42,-0.51,0.68,1.44,-0.03,1.92,0.44,1.86
O=c1c(-c2ccc(O)cc2)coc2cc(O)cc(O)c12 [Genistein],0.67,0.54,0.86,-0.01,1.11,0.55,0.12,0.77,0.12,1.14
